Assay [1] can be described thus: ATG_CRE_CIS: Attagene CIS-FACTORIAL HepG2 Assay for human cAMP Responsive Element (CRE) binding protein 3 (AID 2282926). As to conditions: HepG2 CRE cis-reporter, Attagene multiplexed mRNA; actives raise or lower the signal. A digest of the protocol:
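Liver-derived HepG2, transfected with a CRE-containing reporter panel, exposed 24 h; transcript levels sized and quantified by capillary electrophoresis of labelled amplicons; signal changes either way referenced to vehicle.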

The target of assay [2] is CCAAT/enhancer-binding protein beta (Homo sapiens) (UniProt P17676). Description: ATG_C_EBP_CIS: Attagene CIS-FACTORIAL HepG2 Assay for human CCAAT/Enhancer Binding Protein (C/EBP) beta (AID 2282927). The following applies: HepG2 Attagene cis-factorial transcription factor reporter; actives raise or lower the signal. The procedure, abridged: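 HepG2, transient MRTU transfection, 24 h treatment. RT-PCR plus CE fluorescence; DMSO negative control, bidirectional fit.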
Chain of CCAAT/enhancer-binding protein beta (Homo sapiens) (P17676 whole entry, looked up): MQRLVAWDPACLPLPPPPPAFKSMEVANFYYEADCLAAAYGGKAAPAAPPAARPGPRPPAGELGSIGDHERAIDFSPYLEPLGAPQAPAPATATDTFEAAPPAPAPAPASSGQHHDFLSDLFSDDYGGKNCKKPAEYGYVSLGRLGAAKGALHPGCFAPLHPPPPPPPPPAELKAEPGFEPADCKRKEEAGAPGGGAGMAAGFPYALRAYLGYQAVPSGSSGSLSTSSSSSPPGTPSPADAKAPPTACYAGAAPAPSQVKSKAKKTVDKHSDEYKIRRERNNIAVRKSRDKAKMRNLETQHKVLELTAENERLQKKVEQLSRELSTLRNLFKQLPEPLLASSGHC

The nature of assay [3]: ATG_CMV_CIS: Attagene CIS-FACTORIAL HepG2 Assay for human CMV (Internal Marker) (AID 2282928).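 Also: endpoint acts as a background internal control marker rather than a target.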 As to conditions: HepG2 CMV promoter reporter, transcription factor profiling; actives raise or lower the signal. The procedure, abridged:
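Reporter transcripts from transfected HepG2 cells are isolated after 24 h of chemical dosing, reverse-transcribed and amplified. Fragments labeled with 6-FAM are cut with HpaI and quantified by capillary electrophoresis; DMSO defines baseline.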

Assay [4] deals with Aryl hydrocarbon receptor (Homo sapiens) (UniProt P35869). Description: ATG_Ahr_CIS: Attagene CIS-FACTORIAL HepG2 Assay for human Aryl Hydrocarbon Receptor (Ahr) (AID 2282930). The following applies: HepG2 AhR cis-factorial reporter transcription; actives raise or lower the signal. A digest of the protocol: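 Endogenous factor activity is tracked through cis-promoter reporter units transfected into HepG2 cells. Transcript levels at 24 h are read by fluorescent RT-PCR and capillary electrophoresis, with activity in either direction scored relative to DMSO.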
Chain of Aryl hydrocarbon receptor (Homo sapiens) (P35869 whole entry, looked up): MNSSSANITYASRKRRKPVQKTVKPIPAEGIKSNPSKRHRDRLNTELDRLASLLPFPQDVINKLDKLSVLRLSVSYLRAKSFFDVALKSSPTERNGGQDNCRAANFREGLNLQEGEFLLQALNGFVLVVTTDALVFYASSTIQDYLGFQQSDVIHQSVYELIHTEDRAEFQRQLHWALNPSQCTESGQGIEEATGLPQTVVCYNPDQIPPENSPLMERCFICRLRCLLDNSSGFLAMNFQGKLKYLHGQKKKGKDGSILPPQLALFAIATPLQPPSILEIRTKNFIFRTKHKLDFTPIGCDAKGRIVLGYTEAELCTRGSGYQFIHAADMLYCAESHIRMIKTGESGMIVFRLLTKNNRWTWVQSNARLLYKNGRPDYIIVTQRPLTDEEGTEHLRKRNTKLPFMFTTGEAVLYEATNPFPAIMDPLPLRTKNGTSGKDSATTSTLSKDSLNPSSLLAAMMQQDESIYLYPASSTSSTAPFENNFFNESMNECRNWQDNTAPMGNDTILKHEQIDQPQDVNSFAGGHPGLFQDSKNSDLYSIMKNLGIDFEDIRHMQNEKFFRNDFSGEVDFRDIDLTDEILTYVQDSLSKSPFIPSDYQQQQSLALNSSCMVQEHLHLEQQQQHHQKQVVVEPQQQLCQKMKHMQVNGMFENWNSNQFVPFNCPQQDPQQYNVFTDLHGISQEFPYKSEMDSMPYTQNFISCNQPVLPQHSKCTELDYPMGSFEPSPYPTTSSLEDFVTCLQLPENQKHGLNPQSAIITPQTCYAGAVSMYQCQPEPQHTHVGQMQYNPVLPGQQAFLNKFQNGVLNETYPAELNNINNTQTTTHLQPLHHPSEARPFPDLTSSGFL

Assay [5] is described as follows: ATG_AP_1_CIS: Attagene CIS-FACTORIAL HepG2 Assay for human Activator Protein 1 (AP-1) (AID 2282931). As to conditions: HepG2 Attagene cis-factorial AP-1 reporter mRNA; actives raise or lower the signal. A digest of the protocol:
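Cis-regulated reporter units transiently expressed in HepG2 report endogenous transcription-factor activity. Signal: reporter mRNA at 24 h, via RT-PCR and fluorescent capillary electrophoresis. Endpoint derived by bidirectional fitting, DMSO as negative control.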

Assay [6] in a line: ATG_AP_2_CIS: Attagene CIS-FACTORIAL HepG2 Assay for human Activator Protein 2 (AP-2) (AID 2282932). As to conditions: HepG2 AP-2 cis-reporter, Attagene transcription factor profiling; actives raise or lower the signal. A digest of the protocol:
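Liver-derived HepG2 line, cis-reporter system measuring endogenous factors; 24 h dosing; reporter mRNA detected by fluorescent RT-PCR and capillary electrophoresis.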

Assay [7] can be described thus: ATG_BRE_CIS: Attagene CIS-FACTORIAL HepG2 Assay for human Bone Morphogenetic Protein (BMP) Response Element (BRE) (AID 2282933). The following applies: HepG2 BMP response element reporter, Attagene transcription factor profiling; actives raise or lower the signal. The procedure, abridged:
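HepG2 cells transiently transfected with multiplexed cis-element reporter units were dosed with chemical for 24 h. Reporter mRNA was measured by RT-PCR with fluorescent labelling, HpaI digestion and capillary electrophoresis; bidirectional fitting relative to DMSO.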

The target in assay [8] is Retinoic acid receptor alpha (Homo sapiens) (UniProt P10276). Description: ATG_DR5_RAR_CIS: Attagene CIS-FACTORIAL HepG2 Assay for human Retinoic Acid Receptor Alpha (RARE), DR5 submotif (AID 2282934).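 As to AC50: reporter responds to endogenous RAR alpha beta and gamma in HepG2 not RARA alone.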 The following applies: HepG2 Attagene cis-factorial RARE DR5 reporter, mRNA; actives raise or lower the signal. The procedure, abridged: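 After 24 h of chemical exposure, transiently transfected HepG2 cells were lysed for total RNA; the DR5-regulated reporter transcript was quantified via RT-PCR and capillary electrophoresis, with activity fitted bidirectionally against DMSO.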
Chain of Retinoic acid receptor alpha (Homo sapiens) (P10276 whole entry, looked up): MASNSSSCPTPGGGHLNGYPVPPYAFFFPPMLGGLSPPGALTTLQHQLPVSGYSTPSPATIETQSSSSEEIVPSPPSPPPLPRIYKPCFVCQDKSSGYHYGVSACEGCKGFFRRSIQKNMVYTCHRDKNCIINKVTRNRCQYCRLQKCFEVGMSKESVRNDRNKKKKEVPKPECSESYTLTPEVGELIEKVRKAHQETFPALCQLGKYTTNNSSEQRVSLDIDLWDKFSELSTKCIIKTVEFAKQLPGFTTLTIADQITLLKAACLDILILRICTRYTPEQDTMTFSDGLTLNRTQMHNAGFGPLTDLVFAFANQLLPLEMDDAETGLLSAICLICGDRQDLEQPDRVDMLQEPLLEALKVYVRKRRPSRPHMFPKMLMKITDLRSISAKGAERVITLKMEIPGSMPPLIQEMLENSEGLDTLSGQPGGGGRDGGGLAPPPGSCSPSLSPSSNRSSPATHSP

A short description of assay [9]: ATG_E_Box_CIS: Attagene CIS-FACTORIAL HepG2 Assay for human Enhancer Box (E-box) (AID 2282936). The following applies: HepG2 E-box cis-reporter transcription, actives raise or lower the signal. The procedure, abridged: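 In this cell-based setup, HepG2 cells bearing transfected promoter-driven reporter units were exposed to chemicals for 24 h; reporter transcripts were amplified, 6-FAM-labelled, cut with HpaI and sized by capillary electrophoresis.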

Assay [10] in a line: ATG_M_61_CIS: Attagene CIS-FACTORIAL HepG2 Assay for M61 Transcription Factor (Internal Marker) (AID 2282937). As to conditions: HepG2 Attagene CIS-FACTORIAL M61 internal marker reporter; actives raise or lower the signal. A digest of the protocol:
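Background-control endpoint: HepG2 cells with cis-regulated reporter constructs, 24 h exposure, reporter mRNA detected via fluorescent primer extension and capillary electrophoresis; values from bidirectional fitting with DMSO baseline.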

A short description of assay [11]: ATG_EGR_CIS: Attagene CIS-FACTORIAL HepG2 Assay for human Early Growth Response 1 (EGR1) (AID 2282938). As to conditions: HepG2 Attagene CIS-FACTORIAL EGR reporter mRNA; actives raise or lower the signal. The procedure, abridged:
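Endpoint derived by bidirectional fitting versus DMSO vehicle. Method: cis-promoter reporter units transfected into HepG2, 24 h dosing, RNA isolation, RT-PCR with 6-FAM primer extension and HpaI digestion, then capillary electrophoresis fluorescence detection.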

Assay [12] is described as follows: ATG_M_19_CIS: Attagene CIS-FACTORIAL HepG2 Assay for M19 Transcription Factor (Internal Marker) (AID 2282939). The following applies: HepG2 Attagene CIS-FACTORIAL M19 internal marker reporter; actives raise or lower the signal. A digest of the protocol:
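HepG2 cells transiently transfected with cis-regulated multiple reporter transcription units were dosed for 24 h; reporter mRNA was quantified by RT-PCR, 6-FAM primer-extension labelling, HpaI digestion and capillary electrophoresis, with bidirectional fitting against DMSO baseline.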

Assay [13] is described as follows: ATG_Ets_CIS: Attagene CIS-FACTORIAL HepG2 Assay for human Erythroblast Transformation Specific (ETS) (AID 2282941). As to conditions: HepG2 ETS cis-reporter transcription, actives raise or lower the signal. The procedure, abridged:
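Bidirectional fit versus DMSO of reporter mRNA signal, detected by RT-PCR and capillary electrophoresis in HepG2 cells transiently transfected with cis-element reporters and dosed 24 h.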

The target of assay [14] is Hepatocyte nuclear factor 3-beta (Homo sapiens) (UniProt Q9Y261). Description: ATG_FoxA2_CIS: Attagene CIS-FACTORIAL HepG2 Assay for human Forkhead box A2 (FOXA2) (AID 2282942). As to conditions: HepG2 cis-reporter transcription factor activity, 24 h; actives raise or lower the signal. A digest of the protocol: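 Measured: reporter mRNA induction or loss in HepG2 transiently carrying multiple cis-regulated reporter units, 24 h after dosing. Quantified by RT-PCR plus capillary electrophoresis, normalised to DMSO.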
Chain of Hepatocyte nuclear factor 3-beta (Homo sapiens) (Q9Y261 whole entry, looked up): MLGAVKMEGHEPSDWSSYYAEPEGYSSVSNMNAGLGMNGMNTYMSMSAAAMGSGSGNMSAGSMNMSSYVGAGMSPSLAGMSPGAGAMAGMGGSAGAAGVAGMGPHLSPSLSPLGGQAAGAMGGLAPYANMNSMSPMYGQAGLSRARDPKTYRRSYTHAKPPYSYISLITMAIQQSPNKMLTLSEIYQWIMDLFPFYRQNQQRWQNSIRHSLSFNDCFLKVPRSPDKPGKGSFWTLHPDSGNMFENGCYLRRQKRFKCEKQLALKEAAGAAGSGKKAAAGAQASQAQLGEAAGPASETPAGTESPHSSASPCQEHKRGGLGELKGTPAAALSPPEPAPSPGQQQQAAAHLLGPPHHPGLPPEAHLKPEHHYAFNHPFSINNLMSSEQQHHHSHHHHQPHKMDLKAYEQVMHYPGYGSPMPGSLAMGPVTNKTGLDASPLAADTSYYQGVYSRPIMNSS

Assay [15] is described as follows: ATG_FoxO_CIS: Attagene CIS-FACTORIAL HepG2 Assay for human Forkhead box O (FoxO) (AID 2282943). The following applies: HepG2 Attagene cis-reporter, FoxO element, mRNA; actives raise or lower the signal. A digest of the protocol: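 Transfected HepG2 reporter cells exposed to test chemical for 24 h; reporter RNA measured by reverse transcription, PCR and fluorescent capillary electrophoresis; curves fitted for increases and decreases against DMSO.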

Assay [16] can be described thus: ATG_GATA_CIS: Attagene CIS-FACTORIAL HepG2 Assay for human GATA Binding Protein (AID 2282944). As to conditions: HepG2 GATA cis-element reporter, Attagene multiplex mRNA; actives raise or lower the signal. A digest of the protocol: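 HepG2 cells transiently transfected with multiplexed cis-element reporter units reflecting endogenous transcription factor activity; reporter mRNA measured after 24 h dosing by RT-PCR, 6-FAM labeling, HpaI digestion and capillary electrophoresis. Bidirectional fitting versus DMSO baseline.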

The nature of assay [17]: ATG_GLI_CIS: Attagene CIS-FACTORIAL HepG2 Assay for human Zinc Finger Protein GLI1 (AID 2282945). The following applies: HepG2, Attagene cis-factorial reporter mRNA, GLI element; actives raise or lower the signal. A digest of the protocol:
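Transiently transfected HepG2 cells report endogenous transcription factor activity via cis-element-driven reporter units. After 24 h compound exposure, reporter mRNA was measured by RT-PCR with capillary electrophoresis; bidirectional fitting against DMSO baseline.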

The nature of assay [18]: ATG_DR4_LXR_CIS: Attagene CIS-FACTORIAL HepG2 Assay for human Liver X Receptor (LXR), DR4 submotif (AID 2282929). The following applies: HepG2 Attagene DR4 cis-reporter, mRNA transcription; actives raise or lower the signal. The procedure, abridged:
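DR4 cis-reporter in HepG2, 24 h exposure. Detection: RT-PCR, 6-FAM labelling, CE fragment analysis. Endpoint fitted bidirectionally, DMSO = baseline.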

The target in assay [19] is Transcription factor E2F1 (Homo sapiens) (UniProt Q01094). Description: ATG_E2F_CIS: Attagene CIS-FACTORIAL HepG2 Assay for human E2F Transcription Factor 1 (AID 2282935). The following applies: HepG2 Attagene cis-reporter, E2F reporter RNA transcripts; actives raise or lower the signal. The procedure, abridged: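 Liver-derived HepG2 cells expressing transfected promoter-driven reporter units received test chemical for 24 hours. Signal gains or losses were fitted bidirectionally against DMSO.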
Chain of Transcription factor E2F1 (Homo sapiens) (Q01094 whole entry, looked up): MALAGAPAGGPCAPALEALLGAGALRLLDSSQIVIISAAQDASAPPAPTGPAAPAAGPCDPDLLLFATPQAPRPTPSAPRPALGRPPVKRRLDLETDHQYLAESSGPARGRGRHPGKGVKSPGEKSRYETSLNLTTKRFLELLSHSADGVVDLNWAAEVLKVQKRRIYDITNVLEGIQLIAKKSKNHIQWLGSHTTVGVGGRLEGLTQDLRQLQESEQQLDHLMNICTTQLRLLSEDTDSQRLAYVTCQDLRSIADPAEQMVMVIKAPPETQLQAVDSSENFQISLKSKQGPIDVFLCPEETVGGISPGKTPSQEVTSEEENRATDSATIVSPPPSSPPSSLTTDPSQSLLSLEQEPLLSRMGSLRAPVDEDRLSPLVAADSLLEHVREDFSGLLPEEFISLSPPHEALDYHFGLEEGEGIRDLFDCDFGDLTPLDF

The source made the active and inactive calls. The calls were made as follows: active = hit-call score of the fitted dose curve at least 0.9, where 1 is the maximum; inactive = score below 0.9.

Take `CC(C)C[C@H](NC(=O)OCC1c2ccccc2-c2ccccc21)C(=O)O`: the compound was called inactive in [1], in assay [2], in assay [3], in [4], in assay [5] and in assay [6]. In addition, the compound was classed as inactive in assay [7], in [8], in assay [9], in assay [10], in [11] and in [12]. The compound was called inactive in assay [13], in assay [14], in [15], in assay [16] and in assay [17].
`CCCCCCCCCCCC(=O)OC[C@@H](O)[C@H]1OC[C@H](O)[C@H]1O`: the call in assay [1], in assay [2], in [18], in [4], in assay [5] and in assay [6] was inactive. Besides, the result in [7], in assay [8], in [19], in assay [9], in [10] and in assay [12] was inactive. The compound was called inactive in assay [13], in assay [14], in assay [16] and in assay [17].
Consider `CCCCCCCCCC(C)C=O` (stereo unspecified), for which the outcome in assay [1], in assay [2], in assay [18], in assay [4], in assay [5] and in [6] was inactive. Moreover, the compound was classed as inactive in [7], in [8], in assay [19], in [9], in assay [10] and in assay [11]. In addition, the outcome in [12], in assay [13], in [14], in [15], in [16] and in [17] was inactive.
With `C[C@H]1C[C@@H](O)CC(C)(C)C1`, the compound was called inactive in assay [1], in [2], in [18], in assay [4], in assay [5] and in assay [6]. The outcome in [7], in [8], in [19], in assay [9], in assay [10] and in assay [11] was inactive. Further, the compound was classed as inactive in [12], in [13], in assay [14], in assay [16] and in assay [17].
As for `c1ccc(Oc2ccccc2)cc1`, the outcome in assay [1], in assay [2], in assay [18], in assay [4], in assay [5] and in assay [6] was inactive. In addition, the outcome in assay [7], in [8], in [9], in [10], in [11] and in assay [12] was inactive. Moreover, the result in assay [13], in assay [14], in [15], in assay [16] and in assay [17] was inactive.
On to `COCCOCCOCCO`, for which the outcome in assay [1], in assay [2], in assay [18], in assay [4], in [5] and in assay [6] was inactive. The call in assay [7], in assay [8], in assay [19], in assay [9], in assay [10] and in assay [11] was inactive. The call in [12], in assay [13], in assay [14], in assay [15], in [16] and in assay [17] was inactive.
`BrCc1cccc(Oc2ccccc2)c1`: the outcome in assay [1], in [2], in assay [4], in assay [5], in assay [6] and in [7] was inactive. Further, the call in assay [19], in assay [9], in assay [10], in [11], in assay [12] and in assay [13] was inactive. Moreover, the compound was classed as inactive in assay [14], in assay [15], in assay [16] and in assay [17]. Further, the AC50 (commonly the concentration giving half of the maximal activity seen) in [18] is 159 µM (active); in assay [8], 5.96 µM (active).

Values taken from PubChem BioAssay (EPA / NIEHS).
